# From PubChem BioAssay (Tox21)
# Values without a mark were called inactive. Results filed as inconclusive are left out. Where a call stands in place of a potency, no number is given. Activity calls are given as the source filed them. Calls come from the whole dose curve; as a rule, active = well fitted curve in the direction sought with a large enough effect in the repeat runs; inconclusive = weak or mixed curves; inactive = no such curve, though single readings can be large; an effect the other way counts as inactive or inconclusive.
# Key:
# [1] = A CellTox Green Cytotoxicity Assay to monitor cytotoxicity in HEK293 cells - 40 hour (AID 1224871); note: nearly all actives have a fitted effect of over 45% in size; note: potency is the fitted concentration of half-maximal effect
# Procedure, shortened: (§1)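 Tox21 screen in HEK293: membrane-impermeant cyanine dye fluoresces on binding dead-cell DNA; compound pinned 5 h post-seeding, plates held at 37 C, signal read repeatedly through 40 h.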
# [2] = qHTS RealTime-Glo MT Cell Viability Assay in HepG2 cells - 8 hour (AID 1224873); note: nearly all actives have a fitted effect of over 55% in size
# Procedure, shortened: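 HepG2 cells (600/well) mixed with RealTime-Glo MT reagent, settled 5 h at 37 C/5% CO2 before compound addition. Nonlytic NanoLuc luminescence from viable-cell prosubstrate reduction read repeatedly during 40 h treatment at 37 C.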
# [3] = qHTS RealTime-Glo MT Cell Viability Assay in HEK293 cells - 40 hour (AID 1224874); conditions: RealTime-Glo luminescence; max response: active compounds read low; note: nearly all actives have a fitted effect of over 50% in size; note: potency is the fitted concentration of half-maximal effect
# Procedure, shortened: (§2)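 HEK293 + NanoLuc + prosubstrate, 600 cells/well; 5 h, 37 C/5% CO2; compound 23 nL in DMSO by pintool; 37 C; luminescence read at 0, 8, 16, 24, 32 and 40 h time points.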
# [4] = A CellTox Green Cytotoxicity Assay to monitor cytotoxicity in HEK293 cells - 24 hour (AID 1224875); note: nearly all actives have a fitted effect of over 45% in size; note: potency is the fitted concentration of half-maximal effect
# Procedure, shortened: as §1
# [5] = A CellTox Green Cytotoxicity Assay to monitor cytotoxicity in HepG2 cells - 16 hour (AID 1224876); note: nearly all actives have a fitted effect of over 45% in size; note: potency is the fitted concentration of half-maximal effect
# Procedure, shortened: (§3)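 Measurements at 0, 8, 16, 24, 32 and 40 h of treatment captured CellTox Green fluorescence in HepG2 cells that had been co-plated with reagent and preincubated 5 h at 37 C/5% CO2.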
# [6] = qHTS RealTime-Glo MT Cell Viability Assay in HepG2 cells - 32 hour (AID 1224877); note: nearly all actives have a fitted effect of over 55% in size; note: potency is the fitted concentration of half-maximal effect
# Procedure, shortened: (§4)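 Cell number in HepG2 cultures estimated from NanoLuc luminescence generated by metabolic reduction of a prosubstrate by living cells. The homogeneous, nonlytic format allowed repeated reads at 0, 8, 16, 24, 32 and 40 h of compound exposure.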
# [7] = A CellTox Green Cytotoxicity Assay to monitor cytotoxicity in HepG2 cells - 24 hour (AID 1224878); note: nearly all actives have a fitted effect of over 45% in size; note: potency is the fitted concentration of half-maximal effect
# Procedure, shortened: as §3
# [8] = A CellTox Green Cytotoxicity Assay to monitor cytotoxicity in HepG2 cells - 40 hour (AID 1224879); note: nearly all actives have a fitted effect of over 40% in size; note: potency is the fitted concentration of half-maximal effect
# Procedure, shortened: as §3
# [9] = qHTS RealTime-Glo MT Cell Viability Assay in HEK293 cells - 0 hour (AID 1224880)
# Procedure, shortened: as §2
# [10] = A CellTox Green Cytotoxicity Assay to monitor cytotoxicity in HEK293 cells - 32 hour (AID 1224881); note: nearly all actives have a fitted effect of over 40% in size; note: potency is the fitted concentration of half-maximal effect
# Procedure, shortened: as §1
# [11] = A CellTox Green Cytotoxicity Assay to monitor cytotoxicity in HepG2 cells - 0 hour (AID 1224882); note: nearly all actives have a fitted effect of over 35% in size
# Procedure, shortened: as §3
# [12] = A CellTox Green Cytotoxicity Assay to monitor cytotoxicity in HepG2 cells - 32 hour (AID 1224883); note: nearly all actives have a fitted effect of over 50% in size; note: potency is the fitted concentration of half-maximal effect
# Procedure, shortened: as §3
# [13] = A CellTox Green Cytotoxicity Assay to monitor cytotoxicity in HEK293 cells - 8 hour (AID 1224884); note: nearly all actives have a fitted effect of over 35% in size
# Procedure, shortened: as §1
# [14] = qHTS RealTime-Glo MT Cell Viability Assay in HepG2 cells - 16 hour (AID 1224885); note: nearly all actives have a fitted effect of over 50% in size; note: potency is the fitted concentration of half-maximal effect
# Procedure, shortened: as §4
# [15] = qHTS RealTime-Glo MT Cell Viability Assay in HEK293 cells - 24 hour (AID 1224886); note: nearly all actives have a fitted effect of over 50% in size; note: potency is the fitted concentration of half-maximal effect
# Procedure, shortened: (§5)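 Homogeneous bioluminescent viability format in HEK293 cells (600 cells/well). Following 5 h at 37 C/5% CO2, 23 nL compound was pintooled; the signal was measured repeatedly during 40 h incubation.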
# [16] = qHTS RealTime-Glo MT Cell Viability Assay in HEK293 cells - 8 hour (AID 1224887); note: nearly all actives have a fitted effect of over 50% in size; note: potency is the fitted concentration of half-maximal effect
# Procedure, shortened: as §2
# [17] = A CellTox Green Cytotoxicity Assay to monitor cytotoxicity in HEK293 cells - 16 hour (AID 1224888); note: nearly all actives have a fitted effect of over 35% in size
# Procedure, shortened: as §1
# [18] = qHTS RealTime-Glo MT Cell Viability Assay in HepG2 cells - 0 hour (AID 1224889); note: nearly all actives have a fitted effect of over 50% in size
# Procedure, shortened: as §4
# [19] = A CellTox Green Cytotoxicity Assay to monitor cytotoxicity in HepG2 cells - 8 hour (AID 1224890); note: nearly all actives have a fitted effect of over 45% in size
# Procedure, shortened: as §3
# [20] = qHTS RealTime-Glo MT Cell Viability Assay in HEK293 cells - 16 hour (AID 1224872); note: nearly all actives have a fitted effect of over 50% in size; note: potency is the fitted concentration of half-maximal effect
# Procedure, shortened: as §5
structure (smiles),measurement,setting,value
Cc1ccc(S(=O)(=O)NC(=O)NC2CCCCC2)cc1,Potency,[1],inactive
same,Potency,[2],inactive
same,max response,[3],4.44%
same,Potency,[4],inactive
same,Potency,[5],inactive
same,Potency,[6],inactive
same,Potency,[7],inactive
same,Potency,[8],inactive
same,Potency,[9],inactive
same,Potency,[10],inactive
same,Potency,[11],inactive
same,Potency,[12],inactive
same,Potency,[13],inactive
same,Potency,[14],inactive
same,Potency,[15],inactive
same,Potency,[16],inactive
same,Potency,[17],inactive
same,Potency,[18],inactive
same,Potency,[19],inactive
CO[C@@H]1[C@@H](OC)[C@H](C)[C@@](O)(CC(=O)O)O[C@H]1[C@H](C)[C@H]1O[C@@]2(CC[C@@](C)([C@H]3CC[C@@](C)([C@@H]4O[C@@H]([C@H]5O[C@](C)(O)[C@H](C)C[C@@H]5C)C[C@@H]4OC4C[C@H](OC)[C@@H](OC)[C@H](C)O4)O3)O2)C[C@H](O)[C@H]1C (stereo partly drawn),Potency,[1],4.77 µM (active)
same,Potency,[20],5.35 µM (active)
same,Potency,[3],2.39 µM (active)
same,Potency,[4],inactive
same,Potency,[6],5.35 µM (active)
same,Potency,[7],12 µM (active)
same,Potency,[8],6.74 µM (active)
same,Potency,[9],inactive
same,Potency,[12],9.52 µM (active)
same,Potency,[13],inactive
same,Potency,[15],3.38 µM (active)
same,Potency,[16],8.49 µM (active)
same,Potency,[18],inactive
COc1cc(S(=O)(=O)Nc2ccccc2)c(OC)cc1N,Potency,[1],inactive
same,Potency,[20],inactive
same,Potency,[4],inactive
same,Potency,[5],inactive
same,Potency,[6],inactive
same,Potency,[7],inactive
same,Potency,[8],inactive
same,Potency,[9],inactive
same,Potency,[10],inactive
same,Potency,[11],inactive
same,Potency,[12],inactive
same,Potency,[13],inactive
same,Potency,[15],inactive
same,Potency,[16],inactive
same,Potency,[17],inactive
same,Potency,[18],inactive
CCN(CC)CCNC(=O)c1cc(Cl)c(N)cc1OC,Potency,[1],inactive
same,Potency,[2],inactive
same,max response,[3],-5.88%
same,Potency,[4],inactive
same,Potency,[5],inactive
same,Potency,[6],inactive
same,Potency,[7],inactive
same,Potency,[8],inactive
same,Potency,[9],inactive
same,Potency,[10],inactive
same,Potency,[11],inactive
same,Potency,[12],inactive
same,Potency,[13],inactive
same,Potency,[14],inactive
same,Potency,[16],inactive
same,Potency,[17],inactive
same,Potency,[18],inactive
same,Potency,[19],inactive
CCOC(=O)c1c(N)sc2c1CCN(Cc1ccccc1)C2,Potency,[1],inactive
same,Potency,[2],inactive
same,Potency,[3],19 µM (active)
same,Potency,[4],inactive
same,Potency,[5],inactive
same,Potency,[6],inactive
same,Potency,[7],inactive
same,Potency,[8],inactive
same,Potency,[9],inactive
same,Potency,[10],inactive
same,Potency,[11],inactive
same,Potency,[12],inactive
same,Potency,[13],inactive
same,Potency,[14],inactive
same,Potency,[15],19 µM (active)
same,Potency,[18],inactive
same,Potency,[19],inactive
CCN(CC)C(=O)N1CCN(C)CC1,Potency,[1],inactive
same,Potency,[2],inactive
same,max response,[3],4.18%
same,Potency,[4],inactive
same,Potency,[5],inactive
same,Potency,[6],inactive
same,Potency,[7],inactive
same,Potency,[8],inactive
same,Potency,[9],inactive
same,Potency,[10],inactive
same,Potency,[11],inactive
same,Potency,[12],inactive
same,Potency,[13],inactive
same,Potency,[14],inactive
same,Potency,[15],inactive
same,Potency,[16],inactive
same,Potency,[17],inactive
same,Potency,[18],inactive
same,Potency,[19],inactive
COC(=O)Nc1nc2ccc(C(=O)C3CC3)cc2[nH]1,Potency,[1],inactive
same,Potency,[2],inactive
same,Potency,[4],inactive
same,Potency,[5],inactive
same,Potency,[6],inactive
same,Potency,[7],inactive
same,Potency,[8],0.848 µM (active)
same,Potency,[9],inactive
same,Potency,[10],inactive
same,Potency,[11],inactive
same,Potency,[12],0.952 µM (active)
same,Potency,[13],inactive
same,Potency,[14],inactive
same,Potency,[16],inactive
same,Potency,[17],inactive
same,Potency,[19],inactive
O=C(O)CNC(=O)c1ccccc1I,Potency,[1],inactive
same,Potency,[2],inactive
same,Potency,[4],inactive
same,Potency,[5],inactive
same,Potency,[6],inactive
same,Potency,[7],inactive
same,Potency,[8],inactive
same,Potency,[9],inactive
same,Potency,[10],inactive
same,Potency,[11],inactive
same,Potency,[12],inactive
same,Potency,[13],inactive
same,Potency,[14],inactive
same,Potency,[15],inactive
same,Potency,[16],inactive
same,Potency,[18],inactive
same,Potency,[19],inactive
c1ccc(CNc2ncnc3c2ncn3C2CCCCO2)cc1 (stereo not drawn),Potency,[1],inactive
same,Potency,[2],inactive
same,Potency,[4],inactive
same,Potency,[5],inactive
same,Potency,[6],inactive
same,Potency,[7],inactive
same,Potency,[8],inactive
same,Potency,[9],inactive
same,Potency,[10],inactive
same,Potency,[11],inactive
same,Potency,[12],inactive
same,Potency,[13],inactive
same,Potency,[14],inactive
same,Potency,[17],inactive
same,Potency,[18],inactive
same,Potency,[19],inactive
Cc1cc([N+](=O)[O-])ccc1N,Potency,[1],inactive
same,Potency,[2],inactive
same,max response,[3],-19.2%
same,Potency,[4],inactive
same,Potency,[5],inactive
same,Potency,[7],inactive
same,Potency,[8],inactive
same,Potency,[9],inactive
same,Potency,[10],inactive
same,Potency,[11],inactive
same,Potency,[12],inactive
same,Potency,[13],inactive
same,Potency,[14],inactive
same,Potency,[15],inactive
same,Potency,[16],inactive
same,Potency,[17],inactive
same,Potency,[18],inactive
COc1cc(NC(C)CCCN)c2ncccc2c1 (stereo not drawn),Potency,[20],inactive
same,Potency,[2],inactive
same,max response,[3],-12.5%
same,Potency,[4],inactive
same,Potency,[5],inactive
same,Potency,[6],inactive
same,Potency,[7],inactive
same,Potency,[8],inactive
same,Potency,[9],inactive
same,Potency,[10],inactive
same,Potency,[11],inactive
same,Potency,[12],inactive
same,Potency,[13],inactive
same,Potency,[14],inactive
same,Potency,[15],inactive
same,Potency,[17],inactive
same,Potency,[19],inactive
CN(C)CC/C=C1\c2ccccc2Sc2ccc(Cl)cc21,Potency,[1],23.9 µM (active)
same,Potency,[4],26.8 µM (active)
same,Potency,[5],21.3 µM (active)
same,Potency,[6],23.9 µM (active)
same,Potency,[7],21.3 µM (active)
same,Potency,[8],21.3 µM (active)
same,Potency,[10],26.8 µM (active)
same,Potency,[11],inactive
same,Potency,[12],21.3 µM (active)
same,Potency,[14],23.9 µM (active)
same,Potency,[15],23.9 µM (active)
Nc1nc(-c2ccc([N+](=O)[O-])cc2)cs1,Potency,[20],inactive
same,Potency,[2],inactive
same,max response,[3],-14.1%
same,Potency,[4],inactive
same,Potency,[5],inactive
same,Potency,[6],inactive
same,Potency,[7],inactive
same,Potency,[8],inactive
same,Potency,[9],inactive
same,Potency,[10],inactive
same,Potency,[11],inactive
same,Potency,[12],inactive
same,Potency,[13],inactive
same,Potency,[14],inactive
same,Potency,[15],inactive
same,Potency,[16],inactive
same,Potency,[17],inactive
same,Potency,[18],inactive
same,Potency,[19],inactive
O=C(Oc1ccccc1)c1ccc2ccccc2c1O,Potency,[1],inactive
same,Potency,[2],inactive
same,max response,[3],-20.6%
same,Potency,[4],inactive
same,Potency,[6],inactive
same,Potency,[8],inactive
same,Potency,[9],inactive
same,Potency,[10],inactive
same,Potency,[11],inactive
same,Potency,[13],inactive
same,Potency,[14],inactive
same,Potency,[17],inactive
same,Potency,[19],inactive
